From PubChem BioAssay
Compounds with a hit are over-represented: about 19% of the library has one in this group of screens.
DT40 TDP1 CPT = qHTS for Inhibitors of human tyrosyl-DNA phosphodiesterase 1 (TDP1): qHTS in cells in presence of CPT; chicken DT40 Tdp1-/-;hTDP1 cells + 20 nM CPT, ATP luminescence, 48 h; Potency, µM (doses to about 46.2 µM), for the others: at the highest dose activity change, negative = growth inhibition, hits mostly inhibitors; 420,000 compounds, 12% hits; AID 686979, 2013; further: potency means the concentration at half of the fitted maximal effect; on the % scale 0 is the no-effect control and ±100 the full control effect; nearly all actives have a fitted effect of over 55% in size
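Chicken DT40 Tdp1-/- cells complemented with human TDP1, 400 cells/well, exposed to compounds plus 20 nM camptothecin for at least 48 h at 37 C; viability read as ATP content by CellTiter-Glo luminescence.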
DT40 TDP1 no CPT = qHTS for Inhibitors of human tyrosyl-DNA phosphodiesterase 1 (TDP1): qHTS in cells in absence of CPT. DT40 Tdp1-/- hTDP1 cells, no CPT, ATP luminescence, 48 h. Potency, µM (highest dose often 46.2 µM), inactives show top-dose activity change, negative = growth inhibition, hits mostly inhibitors. 420,000 compounds, 15% hits; further: potency means the concentration at half of the fitted maximal effect; on the % scale 0 is the no-effect control and ±100 the full control effect; nearly all actives have a fitted effect of over 55% in size
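Chicken DT40 Tdp1-/- cells complemented with human TDP1, screened without camptothecin (DMSO vehicle only), 400 cells/well. Compounds pin-transferred, cells incubated at 37 °C for at least 48 hr. Growth read as ATP-dependent luminescence (CellTiter-Glo, 30 min at RT).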
TGFb inhibitor = qHTS for Inhibitors of TGF-b; AID 588855, 2011; HepG2 CAGA-GFP TGF-b/SMAD3 reporter, GFP fluorescence, 18 h; TGF-beta stimulated, 500 pg/mL final; 410,000 compounds, 1.2% hits; Potency, µM (doses to about 46.1 µM), inactives show top-dose activity, negative = inhibition, usual class: inhibitors; further: potency means the concentration at half of the fitted maximal effect; on the % scale 0 is the no-effect control and ±100 the full control effect; nearly all actives have a fitted effect of over 65% in size
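HEPG2 CAGA-GFP reporter cells (1000/well, DMEM with 1% FBS) received compounds, then recombinant TGF-beta at 500 pg/mL final for 18 hours at 37 degrees C. Per-cell GFP summed per well was normalised to unstimulated and stimulated DMSO controls before curve fitting.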
IL-1B inflam inh = qHTS for Inhibitors of Inflammasome Signaling: IL-1-beta AlphaLISA Primary Screen. THP-1 LPS/ATP IL-1B secretion, AlphaLISA, 16 h; stronger effect = lower value. activity change, % at 57.5 µM. 360,000 compounds, 4.7% hits; in the data active means activity change below about -50%; inconclusive means mostly about -30% to -49%; further: on the % scale 0 is the no-effect control and ±100 the full control effect
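THP-1 cells pretreated 1 hr with compounds (up to 57.5 uM final), then stimulated with LPS (250 ng/mL final) plus ATP (1.25 mM final); secreted IL-1B measured by AlphaLISA after 16 hr, decreased signal indicating inhibition.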
HepG2 viability = qHTS for Inhibitors of TGF-b: Cytotox Counterscreen | Potency, µM (highest dose often 46.1 µM), for inactives: at the top dose activity change, negative = cytotoxicity, usual class: cytotoxic | HepG2 CAGA-GFP viability, ATP luminescence, 18 h | AID 588856, 2011 | 410,000 compounds, 0.76% hits; further: potency means the concentration at half of the fitted maximal effect
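HepG2 CAGA-GFP cells (1000/well, DMEM with 1% FBS) received compound, then TGF-beta at 500 pg/mL final, and were incubated 18 hours at 37 degrees C. Viability was read by CellTiter-Glo luminescence. Media-only wells were set as complete cell-killing and DMSO as no toxicity.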
TDP1 inh = qHTS Assay for Inhibitors of Tyrosyl-DNA Phosphodiesterase (TDP1) | Tyrosyl-DNA phosphodiesterase 1 (Homo sapiens), Q9NUW8 | 350,000 compounds, 0.28% hits | AID 485290, 2010 | Potency, µM (doses to about 130 µM), for the others: top-dose activity change, negative = inhibition, hits mostly inhibitors | recombinant TDP1, AlphaScreen DNA substrate cleavage; further: potency means the concentration at half of the fitted maximal effect; on the % scale 0 is the no-effect control and ±100 the full control effect; nearly all actives have a fitted effect of over 40% in size
Target sequence (Q9NUW8 whole entry, looked up): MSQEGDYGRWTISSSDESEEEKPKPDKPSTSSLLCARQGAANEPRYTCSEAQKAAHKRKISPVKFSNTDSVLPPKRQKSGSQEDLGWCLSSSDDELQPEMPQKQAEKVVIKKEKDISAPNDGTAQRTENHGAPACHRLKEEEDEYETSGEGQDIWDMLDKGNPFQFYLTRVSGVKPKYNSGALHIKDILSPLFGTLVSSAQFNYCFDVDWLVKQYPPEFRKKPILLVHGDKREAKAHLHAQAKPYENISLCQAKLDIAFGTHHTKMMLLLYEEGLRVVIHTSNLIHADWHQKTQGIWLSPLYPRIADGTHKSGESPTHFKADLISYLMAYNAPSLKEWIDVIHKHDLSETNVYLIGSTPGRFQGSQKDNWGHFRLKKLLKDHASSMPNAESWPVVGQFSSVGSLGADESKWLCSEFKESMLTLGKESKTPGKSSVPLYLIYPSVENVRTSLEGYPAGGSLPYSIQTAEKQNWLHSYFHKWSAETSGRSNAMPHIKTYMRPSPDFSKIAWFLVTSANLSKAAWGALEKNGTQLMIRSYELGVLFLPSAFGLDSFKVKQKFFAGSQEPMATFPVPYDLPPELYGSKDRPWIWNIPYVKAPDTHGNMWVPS
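Tdp1 1 nM final; 15 min RT w/ cpd; substrate 15 nM, 5 min; beads 10 ug/ml, 10 min; AlphaScreen read. Neg ctrl: no enzyme.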
* = called active by the depositor; ? = inconclusive; · = no result given; [ ] = dose if it differs, or a comment. Unless noted, the call rests on the fitted dose curve; in most records, active means well fitted curve in the direction sought with a large enough effect; inconclusive means small, poorly fitted or top-dose-only effect, or another doubt; inactive means no such curve, though single readings can be large; an effect the other way counts as inactive or inconclusive.

SMILES | DT40 TDP1 CPT | DT40 TDP1 no CPT | TGFb inhibitor | IL-1B inflam inh | HepG2 viability | TDP1 inh
COc1cccc(NC(=O)c2cccc(C(=O)Nc3cccc(OC)c3)n2)c1 | 4.7% | -16.1% | 3.0% | 0.0 | 19.6% | 2.2%
COc1ccc(N(Cc2cccs2)C(=O)c2ccccc2C)cc1 | 11.6µM* | 13µM* | -13.2% | · | -23.8% | -1.6%
COC(=O)c1ccc2nc(-c3ccc(OC)c(OC)c3)c(Cc3cccc(F)c3)n2c1 | 11.6µM* | 13µM* | · | 18.3 | · | ·
C=Cc1ccc2c(c1)N(C)C(=C)S2 | 16.4µM* | 23.1µM* | 1.2% | -11.0 | 8.8% | 7.7%
NC(=O)c1ccccc1NC(=O)NC1CCCCC1 | -22.4% | -19.7% | 0.0% | 0.0 | -23.3% | -2.5%
O=C(CN1CCN(c2ccccc2O)CC1)Nc1cc(S(=O)(=O)N2CCCC2)ccc1Cl | 16.4µM* | ? | ? | ? | -16.4% | -3.4%
C/C(=N\Nc1cccc([N+](=O)[O-])c1)c1ccccc1O | ? | ? | 1.9% | -21.8 | -17.6% | 2.7%
CCOC(=O)N1CCN(C(=S)NC(=O)c2ccc(F)c(F)c2)CC1 | ? | 14.6µM* | 3.6% | 17.2 | 0.1% | 0.0%
O=C(CCCN1CCC(O)(c2cccc(C(F)(F)F)c2)CC1)c1ccc(F)cc1 | ? | ? | 15.7% | -53.5* | -36.4% | 5.8%[56.1 µM]
CC1C(=NO)C(C)C(c2ccccc2)NC1c1ccccc1 (centres undefined) | -9.6% | -17.3% | -22.1% | 6.3 | -11.4% | 4.7%
N#CCCCS(=O)(=O)c1nnnn1C1CCCCC1 | · | · | · | · | · | 5.6%
CC(=O)Nc1ccc(S(=O)(=O)N(C)c2ccc(OCC(=O)Nc3ccccc3C(C)=O)cc2)cc1 | 18.4µM* | 20.6µM* | 1.2% | -29.4 | 0.9% | 2.4%
COc1ccc(N2CCN(C(=O)c3ccc(CS(=O)c4cccc(C)c4)o3)CC2)cc1 (centres undefined) | 18.4µM* | 16.4µM* | -17.2% | -0.9 | -10.3% | 7.3%
COc1ccc(OC)c(CCNC(=O)c2ccc(CS(=O)Cc3cccc(Cl)c3)o2)c1 (centres undefined) | 23.1µM* | 20.6µM* | ? | -7.4 | -13.2% | 2.3%
COc1ccc(CN2CCC[C@]3(N[C@H](c4ccccc4)[C@@H]4C(=O)N(Cc5ccccc5)C(=O)[C@@H]43)C2=O)cc1 | ? | 18.4µM* | -6.0% | -2.6 | -25.4% | ·
COc1cc(/C=N/N=C2/NC(=O)C(c3ccccc3)S2)ccc1O (centres undefined) | 4.3% | 0.2% | -4.9% | -12.3 | -1.8% | 0.0%
CC1CCN(C(c2ccc(F)cc2)c2sc3nc(-c4ccco4)nn3c2O)CC1 (centres undefined) | 3.3% | 5.1% | -11.6% | · | -16.4% | 2.6%
Cc1ccc2c(CN(C)Cc3ccccc3)cc(=O)oc2c1 | 18.4µM* | ? | -11.8% | 36.0 | -16.9% | ·
NS(=O)(=O)c1ccc(CCNC(=O)c2cc([N+](=O)[O-])ccc2N2CCOCC2)cc1 | 0.4% | -7.5% | -4.6% | -14.5 | -0.7% | -0.1%
COc1ccc(OC)c(C2CC(=O)NC(SC)=C2C#N)c1 (centres undefined) | -17.6% | 0.7% | -1.0% | -1.2 | -23.0% | 3.7%
Cc1c(CCC(=O)NCCCn2ccnc2)c(=O)oc2c(C)c3oc4c(c3cc12)CCCC4 | ? | ? | ? | ? | -37.5% | ·
CCCc1cc(=O)[nH]c(SCc2cc(C(=O)OC)c(C)o2)n1 | 1.5% | -11.4% | 1.7% | 34.6 | -1.1% | 0.0%
COc1ccccc1N(CC(=O)NCCSCc1ccccc1)S(C)(=O)=O | -23.7% | -22.2% | -2.2% | -5.0 | -16.3% | ·
CN(C)S(=O)(=O)c1cccc(C(=O)NCC2(N3CCOCC3)CCCCC2)c1 | -14.2% | ? | -19.5% | -5.4 | -11.2% | 1.2%
Cc1cccc(C)c1NC(=O)C1CCCN1S(=O)(=O)c1cccc2nsnc12 (centres undefined) | -27.2% | ? | -51.1% | · | 0.7% | 6.9%
SMILES | DT40 TDP1 CPT | DT40 TDP1 no CPT | TGFb inhibitor | IL-1B inflam inh | HepG2 viability | TDP1 inh
CCc1cc2c(N3CCN(c4ccccc4)CC3)ncnc2s1 | 13µM* | 11.6µM* | 13.4% | -17.5 | -9.3% | 7.9%
O=C(N/N=C/c1cn(-c2ccccc2)nc1-c1ccc2c(c1)OCCO2)c1ccncc1 | -12.0% | -28.8% | -6.0% | -2.0 | -13.5% | 50.1µM*
COC(=O)c1ccc(N=c2sc(C(=O)OC)cc(=O)n2C)cc1 | 20.6µM* | 25.9µM* | 1.7% | 30.3 | -13.1% | ·
CCCCCCCCN1C(=O)[C@H](CC(=O)NCc2ccc(OC)c(OC)c2)C[C@@]2(C(=O)OC)CCCCC=C12 | ? | 20.6µM* | · | -58.2* | · | ·
CCN(CC)CCCNC(=O)c1ccc2c(c1)NC(=O)C(CS(=O)(=O)Cc1ccc(F)cc1Cl)N2 (centres undefined) | -14.6% | -2.0% | -4.1% | · | -2.7% | 5.2%
COc1ccc(-c2nnc(NC(=O)C3CCCN3S(=O)(=O)c3cccs3)o2)cc1 (centres undefined) | ? | -26.6% | 0.0% | 5.2 | -26.4% | 0.9%
CCOC(=O)c1c(NC(=O)CCCOc2ccccc2C)sc2c1CCC(C)C2 (centres undefined) | -12.2% | -2.5% | -11.7% | · | -17.6% | 1.3%[12.3 µM]
N#Cc1nc(N2CCCCC2)nc(N(c2ccccc2)c2ccccc2)n1 | 11.2µM* | 12.6µM* | 3.6% | · | -0.5% | -3.7%
COc1ccc(C2C3C=CCC(c4ccccc4)C3C(=O)N2Cc2ccccc2)cc1Cl (centres undefined) | · | · | ? | · | -66.8% | 11.5%
Cc1ccc(CNC(=O)CCCCCn2c(=O)c3sccc3n(CC(=O)N3CCCCC3C)c2=O)cc1 (centres undefined) | ? | ? | 9.7% | · | 0.7% | 7.3%
CCOc1ccc(C(=O)Nc2cccc(C(=O)O)c2)cc1Cl | -11.5% | ? | 11.4% | -9.1 | -9.3% | 0.0%
COC(=O)c1cc(Br)c(=O)n(CCN2CCCC2)c1 | 8.7% | -19.5% | 25.4% | 31.7 | -6.9% | 5.0%
COCO[C@H]([C@@H](C)C=C(Br)Br)[C@@H](C)COCc1ccc(OC)cc1 | · | · | ? | · | -6.8% | -6.8%
COc1cc(C(=O)Nc2ccc3c(c2)CCN3C(C)=O)cc(OC)c1OC | ? | 2.06µM* | -17.4% | 0.0 | 26.9% | 2.7%
